PubChem BioAssay AID1159580 (chemical genetic matrix, 2015)
Where “and” joins values, the source holds several entries; their conditions need not be identical. Identical values can stand only once. In all, about 5,500 compounds went through this assay and about 2,000 (36%) were called active. Inconclusive results (about 18%) are left out. No stated cut-off is given here; in the data, active means normalized growth mostly below about 0.91 (no sharp cut-off); inconclusive means no clear call, values can overlap the other calls; inactive means mostly above about 0.92. The list shows a part of the results.

Experiment: chemical genetic growth profiling, strain panel (AID 1159580);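 further: tested at 20 µM; growth read once vehicle control cultures reached saturation at 30 °C; 1 = growth at the plate median or of vehicle wells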
Settings: S. cerevisiae deletion strains, growth OD

Measured: normalized growth

CCOc1ccc(C(=O)c2cc(O)c(OC)c(OC)c2O)cc1
inactive: locus YAL021C, strain ccr4, stronger effect = lower value 1 | locus YAL026C, strain drs2, stronger effect = lower value 0.941 | locus YAL030W, strain snc1, stronger effect = lower value 0.993 | locus YBL061C, strain skt5, stronger effect = lower value 0.998 | locus YBR009C, strain hhf1, stronger effect = lower value 0.938 | locus YBR021W, strain FUR4, stronger effect = lower value 1.06 | locus YBR023C, strain chs3, stronger effect = lower value 0.997 | locus YBR171W, strain sec66, stronger effect = lower value 0.981 | locus YBR229C, strain ROT2, stronger effect = lower value 1.01 | locus YBR231C, strain swc5, stronger effect = lower value 0.987 | locus YBR279W, strain paf1, stronger effect = lower value 1 | locus YCL011C, strain gbp2, stronger effect = lower value 0.998 | locus YCL016C, strain dcc1, stronger effect = lower value 1 | locus YCL029C, strain bik1, stronger effect = lower value 1.01 | locus YCL061C, strain MRC1, stronger effect = lower value 1 | locus YCL069W, strain vba3, stronger effect = lower value 0.997 | locus YCR088W, strain abp1, stronger effect = lower value 0.997 | locus YDL005C, strain med2, stronger effect = lower value 1.01 | locus YDL035C, strain GPR1, stronger effect = lower value 1.02 | locus YDL040C, strain nat1, stronger effect = lower value 1.01 | locus YDL074C, strain BRE1, stronger effect = lower value 1.11 | locus YDL101C, strain DUN1, stronger effect = lower value 1.01 | locus YDL134C, strain PPH21, stronger effect = lower value 1.01 | locus YDL185W, strain tfp1, stronger effect = lower value 1.01 | locus YDL192W, strain arf1, stronger effect = lower value 0.957 | locus YDR001C, strain nth1, stronger effect = lower value 0.999 | locus YDR069C, strain doa4, stronger effect = lower value 0.969 | locus YDR101C, strain arx1, stronger effect = lower value 1 | locus YDR150W, strain NUM1, stronger effect = lower value 1.01 | locus YDR159W, strain sac3, stronger effect = lower value 0.97 | locus YDR162C, strain NBP2, stronger effect = lower value 0.983 | locus YDR195W, strain ref2 1.05 | locus YDR297W, strain sur2, stronger effect = lower value 0.995 | locus YDR318W, strain mcm21, stronger effect = lower value 0.99 | locus YDR334W, strain swr1, stronger effect = lower value 0.987 | locus YDR335W, strain msn5, stronger effect = lower value 0.999 | locus YDR388W, stronger effect = lower value 1.02 | locus YDR502C, strain sam2, stronger effect = lower value 1.02 | locus YEL003W, strain gim4, stronger effect = lower value 0.986 | locus YEL037C, strain rad23, stronger effect = lower value 0.99 | locus YEL061C, strain CIN8 (second series), stronger effect = lower value 0.992 | locus YER015W, strain faa2, stronger effect = lower value 0.999 | locus YER016W, strain bim1, stronger effect = lower value 0.995 | locus YER110C, stronger effect = lower value 1.03 | locus YER111C, strain swi4, stronger effect = lower value 0.989 | locus YER155C, strain BEM2, stronger effect = lower value 0.995 | locus YER167W, strain BCK2, stronger effect = lower value 1 | locus YFR010W, strain ubp6, stronger effect = lower value 0.98 | locus YGL078C, strain dbp3, stronger effect = lower value 1.03 | locus YGL086W, strain mad1, stronger effect = lower value 0.964 | locus YGL167C, strain pmr1, stronger effect = lower value 1 | locus YGL173C, strain kem1, stronger effect = lower value 0.988 | locus YGL227W, strain vid30, stronger effect = lower value 1.01 | locus YGL240W, strain doc1, stronger effect = lower value 0.985 | locus YGL248W, strain PDE1, stronger effect = lower value 1.04 | locus YGL253W, strain hxk2, stronger effect = lower value 1.01 | locus YGR135W, strain pre9, stronger effect = lower value 1.01 | locus YGR252W, strain gcn5, stronger effect = lower value 1.03 | locus YHR013C, strain ard1, stronger effect = lower value 0.985 | locus YHR027C, strain rpn1, stronger effect = lower value 0.991 | locus YHR030C, strain SLT2, stronger effect = lower value 1 and 0.941 | locus YHR079C, strain IRE1 (second series), stronger effect = lower value 1.03 | locus YHR079C, strain IRE1, stronger effect = lower value 0.938 | locus YHR094C, strain hxt1, stronger effect = lower value 1.01 | locus YHR129C, strain ARP1, stronger effect = lower value 1.03 | locus YHR142W, strain chs7, stronger effect = lower value 0.931 | locus YHR200W, strain rpn10, stronger effect = lower value 1.02 | locus YIL066C, strain RNR3, stronger effect = lower value 1.03 | locus YIL073C, strain SPO22, stronger effect = lower value 1.01 | locus YIL125W, strain kgd1, stronger effect = lower value 0.995 | locus YIR030C, strain dcg1, stronger effect = lower value 1.01 | locus YJL092W, strain hpr5, stronger effect = lower value 1 | locus YJL095W, strain BCK1 (second series), stronger effect = lower value 0.938 | locus YJL095W, strain BCK1, stronger effect = lower value 1.05 and 0.949 | locus YJL115W, strain asf1, stronger effect = lower value 1 | locus YJL129C, strain trk1, stronger effect = lower value 0.955 | locus YJL134W, strain LCB3, stronger effect = lower value 0.994 | locus YJL154C, strain vps35, stronger effect = lower value 1 | locus YJL164C, strain tpk1, stronger effect = lower value 0.969 | locus YJL166W, strain qcr8, stronger effect = lower value 0.974 | locus YJL168C, strain set2, stronger effect = lower value 1.01 | locus YJL187C, strain SWE1 (second series), stronger effect = lower value 1.03 | locus YJL187C, strain SWE1, stronger effect = lower value 0.991 | locus YJR043C, strain POL32, stronger effect = lower value 1.06 | locus YJR066W, strain TOR1, stronger effect = lower value 0.882 | locus YJR075W, strain HOC1, stronger effect = lower value 1 | locus YKL009W, strain mrt4, stronger effect = lower value 1.02 | locus YKL068W, stronger effect = lower value 0.988 | locus YKL085W, strain MDH1 (second series), stronger effect = lower value 0.985 | locus YKL085W, strain MDH1, stronger effect = lower value 0.985 | locus YKL160W, strain elf1, stronger effect = lower value 0.966 | locus YKL190W, strain CNB1, stronger effect = lower value 1.01 | locus YKR001C, strain vps1, stronger effect = lower value 0.959 | locus YKR026C, strain gcn3, stronger effect = lower value 0.997 | locus YKR091W, strain srl3, stronger effect = lower value 0.999 | locus YLL001W, strain dnm1, stronger effect = lower value 0.989 | locus YLL026W, stronger effect = lower value 1.01 | locus YLL041C, strain sdh2, stronger effect = lower value 1 | locus YLR027C, strain aat2, stronger effect = lower value 0.99 | locus YLR039C, strain RIC1, stronger effect = lower value 0.871 | locus YLR058C, strain SHM2, stronger effect = lower value 1.03 | locus YLR102C, strain apc9, stronger effect = lower value 1.01 | locus YLR221C, strain rsa3, stronger effect = lower value 0.984 | locus YLR258W, strain gsy2, stronger effect = lower value 0.989 | locus YLR262C, strain YPT6, stronger effect = lower value 0.625 | locus YLR268W, strain sec22, stronger effect = lower value 0.974 | locus YLR330W, strain CHS5, stronger effect = lower value 1 | locus YLR342W, strain FKS1 (second series), stronger effect = lower value 0.952 | locus YLR342W, strain FKS1, stronger effect = lower value 0.995 | locus YLR357W, strain rsc2, stronger effect = lower value 1.02 | locus YLR370C, strain arc18, stronger effect = lower value 0.994 | locus YLR371W, strain rom2, stronger effect = lower value 0.963 | locus YLR384C, strain iki3, stronger effect = lower value 0.999 | locus YLR418C, strain cdc73, stronger effect = lower value 1.04 | locus YML016C, strain PPZ1, stronger effect = lower value 1.01 | locus YML032C, strain rad52, stronger effect = lower value 1.03 | locus YML120C, strain ndi1, stronger effect = lower value 0.986 | locus YML124C, strain tub3, stronger effect = lower value 1.01 | locus YMR058W, strain fet3, stronger effect = lower value 0.981 | locus YMR078C, strain ctf18, stronger effect = lower value 1.03 | locus YMR125W, strain sto1, stronger effect = lower value 1.01 | locus YMR129W, stronger effect = lower value 1 | locus YMR205C, strain PFK2, stronger effect = lower value 0.932 | locus YMR223W, strain ubp8, stronger effect = lower value 0.981 | locus YMR231W, strain pep5, stronger effect = lower value 0.999 | locus YMR263W, strain SAP30, stronger effect = lower value 0.997 | locus YMR307W, strain GAS1, stronger effect = lower value 0.929 | locus YNL067W, strain RPL9B, stronger effect = lower value 1 | locus YNL183C, strain NPR1, stronger effect = lower value 0.906 | locus YNL209W, strain ssb2, stronger effect = lower value 0.992 | locus YNL233W, strain BNI4, stronger effect = lower value 1 | locus YNL248C, strain rpa49, stronger effect = lower value 1 | locus YNL250W, strain rad50, stronger effect = lower value 1.06 | locus YNL271C, strain bni1, stronger effect = lower value 1.01 | locus YNL298W, strain CLA4, stronger effect = lower value 1.04 | locus YNL322C, strain KRE1 (second series), stronger effect = lower value 0.989 | locus YNR049C, strain mso1, stronger effect = lower value 1 | locus YNR052C, strain pop2, stronger effect = lower value 1.02 | locus YOL006C, strain TOP1, stronger effect = lower value 1.18 | locus YOL012C, strain htz1 1.11 | locus YOL147C, strain pex11, stronger effect = lower value 1.01 | locus YOR001W, strain rrp6, stronger effect = lower value 0.992 | locus YOR061W, strain CKA2, stronger effect = lower value 1.01 | locus YOR069W, strain VPS5, stronger effect = lower value 1 | locus YOR070C, strain gyp1, stronger effect = lower value 0.981 | locus YOR080W, strain dia2, stronger effect = lower value 1.01 | locus YOR083W, strain WHI5, stronger effect = lower value 0.977 | locus YOR106W, strain vam3, stronger effect = lower value 0.9 | locus YOR136W, strain idh2, stronger effect = lower value 1.01 | locus YOR144C, strain elg1, stronger effect = lower value 1.01 | locus YOR184W, strain ser1, stronger effect = lower value 1.01 | locus YOR231W, strain MKK1, stronger effect = lower value 0.948 | locus YOR265W, strain rbl2, stronger effect = lower value 0.988 | locus YOR270C, strain vph1, stronger effect = lower value 0.903 | locus YOR290C, strain snf2, stronger effect = lower value 0.979 | locus YOR316C, strain cot1, stronger effect = lower value 1.03 | locus YPL078C, strain atp4, stronger effect = lower value 0.994 | locus YPL106C, strain sse1, stronger effect = lower value 1.04 | locus YPL240C, strain hsp82, stronger effect = lower value 0.991 | locus YPL241C, strain CIN2, stronger effect = lower value 1.01 | locus YPL256C, strain CLN2, stronger effect = lower value 0.934 | locus YPR119W, strain clb2, stronger effect = lower value 1.02 | locus YPR141C, strain kar3, stronger effect = lower value 1 | locus YPR163C, strain tif3, stronger effect = lower value 0.953 | locus YPR167C, strain met16, stronger effect = lower value 1.02 | strain wtn01, stronger effect = lower value 0.992
active: locus YDR137W, strain rgp1, stronger effect = lower value 0.79 | locus YDR392W, strain spt3, stronger effect = lower value 0.455 | locus YER155C, strain BEM2 (second series), stronger effect = lower value 0.734 | locus YLR113W, strain HOG1, stronger effect = lower value 0.844 | locus YLR262C, strain YPT6 (second series), stronger effect = lower value 0.341 | locus YLR320W, strain mms22, stronger effect = lower value 0.852 | locus YNL071W, strain lat1, stronger effect = lower value 0.626 | locus YNL307C, strain MCK1, stronger effect = lower value 0.858 | locus YPL051W, strain arl3, stronger effect = lower value 0.891
